# Source: PubChem BioAssay
# PfG6PD inh – PfG6PD enzyme inhibitors, primary screen, biochemical, fluorescence intensity, uHTS; glucose-6-phosphate dehydrogenase-6-phosphogluconolactonase (Plasmodium falciparum 3D7); PfGluPho enzyme, NADPH resazurin-diaphorase fluorescence; inhibition, % at 20 µM; hit rate 0.78% among 350,000; AID 504690, 2011;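 active means inhibition reaching at least a set limit at 20 µM in the primary screen, cut at about 59% in these data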;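 further: 0% = DMSO wells with substrate and 100% = DMSO wells lacking glucose-6-phosphate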
# NPR2 activator – human GC-B receptor activators, primary screen, HEK293 GC-B cells, cGMP TR-FRET, EC30 CNP | Atrial natriuretic peptide receptor 2 (Homo sapiens), P20594 | 0% at EC30 CNP, 100% saturating CNP | activation, % at 10 µM | hit rate 0.11% among 370,000 | AID 1920062, 2024;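 active means activation at 10 µM reaching about 35% in either raw or pattern-adjusted values, limit read from the data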
# A3A deaminase – APOBEC3A ssDNA deaminase inhibitors, primary screen, selectivity assay for APOBEC3G inhibitor project, biochemical, FAM/TAMRA oligo cleavage fluorescence; DNA dC->dU-editing enzyme APOBEC-3A (Homo sapiens), P31941; recombinant A3A, FAM/TAMRA ssDNA deamination fluorescence; inhibition, % at 20 µM; hit rate 0.41% among 330,000; AID 493011, 2011;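 active means at least 40% inhibition at 20 µM here, with at most 30% in a related deaminase screen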;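 further: plate controls were A3A with DMSO for no effect and wells lacking A3A enzyme for full effect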
# GC-A act – GC-A stimulated cGMP production enhancers – HEK293 GC-A cells, cGMP TR-FRET, EC30 ANP, primary screen | Atrial natriuretic peptide receptor 1 (Homo sapiens), P16066 | 0% at EC30 ANP, 100% saturating ANP | activation, % at 10 µM | hit rate 0.14% among 370,000 | AID 1671463, 2021; in the data active means activation above about 40%
# A3G deaminase – APOBEC3G DNA deaminase inhibitors, primary screen, biochemical, fluorescence, single-stranded DNA substrate, uHTS; DNA dC->dU-editing enzyme APOBEC-3G (Homo sapiens), Q9HC16; recombinant A3G, ssDNA deamination FAM/TAMRA fluorescence; inhibition, % at 20 µM; hit rate 0.28% among 330,000;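 active means inhibition of at least 40% at 20 µM, with no more than 30% in the related APOBEC3A deaminase screen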;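 further: plate controls were DMSO wells with A3G for no effect and wells lacking A3G enzyme for full effect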
# Neddyl block – inhibitors of cullin neddylation, primary screen, biochemical, TR-FRET, uHTS, NAE and Ubc12 | hit rate 0.58% among 360,000 | inhibition, % at 25 µM; in the data active means inhibition above about 36%
# Target sequence (P61081 whole entry, looked up): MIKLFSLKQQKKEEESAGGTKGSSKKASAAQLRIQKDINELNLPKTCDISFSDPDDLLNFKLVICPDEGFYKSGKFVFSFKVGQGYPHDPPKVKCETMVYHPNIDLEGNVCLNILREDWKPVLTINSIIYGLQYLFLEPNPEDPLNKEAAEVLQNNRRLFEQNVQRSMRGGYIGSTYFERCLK
# Target sequence (Q13564 whole entry, looked up): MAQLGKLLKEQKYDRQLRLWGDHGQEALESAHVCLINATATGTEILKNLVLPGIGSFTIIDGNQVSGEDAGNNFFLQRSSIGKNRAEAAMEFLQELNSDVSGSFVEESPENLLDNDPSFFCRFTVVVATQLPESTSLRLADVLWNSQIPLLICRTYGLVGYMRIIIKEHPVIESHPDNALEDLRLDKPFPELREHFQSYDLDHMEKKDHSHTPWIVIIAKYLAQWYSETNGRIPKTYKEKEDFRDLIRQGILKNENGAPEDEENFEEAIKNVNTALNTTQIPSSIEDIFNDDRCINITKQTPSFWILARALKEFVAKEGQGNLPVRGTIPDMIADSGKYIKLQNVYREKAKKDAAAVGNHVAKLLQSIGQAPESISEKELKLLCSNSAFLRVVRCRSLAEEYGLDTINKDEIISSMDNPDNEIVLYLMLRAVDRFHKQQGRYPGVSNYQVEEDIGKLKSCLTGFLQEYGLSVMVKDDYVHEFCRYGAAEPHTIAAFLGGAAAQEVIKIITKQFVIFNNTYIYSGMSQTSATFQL
# PfG6PD confirm – PfG6PD inhibitors, hit retest, confirmation, biochemical, fluorescence intensity, single concentration; shares compounds with PfG6PD inh; recombinant PfGluPho, NADPH-diaphorase-resazurin fluorescence; inhibition, % at 20 µM; hit rate 34% among 2,400; AID 504753, 2011;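 active means inhibition of at least 50% at 20 µM in any single replicate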;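 further: 0% = DMSO with substrate and 100% = DMSO lacking glucose-6-phosphate substrate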
# Diaphorase 10uM – diaphorase inhibitors and chemical oxidizers, confirmation, counter-screen for P. falciparum G6PD inhibitor project, biochemical, fluorescence intensity, 10 µM NADPH | shares compounds with PfG6PD inh | diaphorase-coupled resazurin reduction, NADPH 10 uM | inhibition, % at 20 µM | hit rate 39% among 820;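 active means average inhibition reaching 50% or more with the compound at 20 µM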;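 further: resorufin red fluorescence formed as diaphorase reduces resazurin using NADPH; 0% = DMSO with enzyme and 100% = DMSO without enzyme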
# Diaph ctr 30uM – diaphorase inhibitors and chemical oxidizers, confirmation, counter-screen for P. falciparum G6PD inhibitor project, biochemical, fluorescence intensity, 30 µM NADPH; shares compounds with PfG6PD inh; Diaphorase/resazurin coupled assay, resorufin fluorescence; inhibition, % at 20 µM; hit rate 29% among 820; AID 504863, 2011;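 active means inhibition averaging 50% or more, tested at 20 µM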;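 further: 0% = DMSO with enzyme and 100% = DMSO wells lacking diaphorase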
# * marks the source's active call; other numbers are inactive results; . = no result shown. A selection: hits, their analogues and other compounds. The true share with any hit is near 2%.
SMILES,PfG6PD inh,NPR2 activator,A3A deaminase,GC-A act,A3G deaminase,Neddyl block,PfG6PD confirm,others
Cc1c(Cc2ccc3c(c2)OCO3)sc(NC(=O)c2cccc3ccccc23)c1C(N)=O,86.5*,19.2,-0.7,16.5,12.8,22.0,29.7,
Cc1ccsc1/C=N\NC(=O)CC(=O)NCc1ccccc1,86.2*,-0.9,-0.3,-2.1,-1.6,-19.8,72.8*,Diaphorase 10uM=60.8*;Diaph ctr 30uM=40.9
CCN1/C(=C/C=C/C=C/C=C/c2sc3ccccc3[n+]2CC)Sc2ccccc21,64.4*,4.4,15.3,4.1,14.2,-18.1,96.2*,Diaphorase 10uM=33.5;Diaph ctr 30uM=33.1
COC(=O)C[C@H]1CC[C@@H]2[C@H](COc3ccc(NC(=O)C(C)C)cc3C(=O)N2C)O1,.,3.7,.,3.9,.,.,.,
Cc1ccc2c(c1)c1ccc3c(c1n2C)C(=O)C=CC3=O,65.8*,-2.6,-3.5,-33.5,2.5,.,46.0,
O=C1C=C(NCc2ccccc2)c2ccccc2C1=O,117.6*,1.8,.,-6.9,.,-35.4,29.1,
O=C(Nc1ccccc1C(=O)N/N=C/c1ccc(F)cc1)c1ccccc1Br,104.2*,1.4,-1.3,-4.5,-3.3,-2.4,83.7*,Diaphorase 10uM=69.0*;Diaph ctr 30uM=58.5*
Cc1ccc(-n2c(SCc3cccc4ccccc34)nnc2-c2ccccn2)cc1,.,-11.0,.,-11.6,.,.,.,
S=c1[nH]nc(-c2ccc3ccccc3n2)n1-c1ccccc1Cl,62.5*,-5.4,.,-0.7,.,19.2,47.6,
O=C(c1cc2ncc(Br)cn2n1)N1CCOCC1,2.7,-3.0,9.9,2.7,-4.8,-1.5,.,
CCOCCCn1c(=N)c(C(N)=S)cc2c(=O)n3cccc(C)c3nc21,63.8*,0.7,7.2,8.9,8.5,.,7.5,
COC(=O)C[C@H]1CC[C@@H]2[C@@H](COc3ccc(NC(=O)Nc4ccccc4OC)cc3C(=O)N2C)O1,.,-0.8,.,3.2,.,.,.,
O=C(Nc1cc(S(=O)(=O)N2CCOCC2)ccc1N1CCCC1)c1ccc(Cl)cc1,60.2*,4.3,0.3,3.4,21.4,24.6,45.1,
Cc1c(C(=O)Nc2ccncc2)sc2nc(-c3ccc(F)cc3)cn12,84.1*,2.7,-5.1,1.5,-9.0,-72.1,9.8,
COc1ccc(C(=O)Nc2nc3ccccc3s2)c(OC)c1,76.1*,-8.6,2.1,-7.1,-1.3,-15.9,12.8,
CC(C)CN1C(=O)C[C@@]2(C(=O)N(C)c3ccc(NC(=O)c4cc(F)ccc4F)cc32)C1c1ccccc1 (stereo partly specified),.,-3.5,.,-0.4,.,.,.,
CCN(CC)CC(C)(C)C(=O)/C=C/c1ccc(/C=C/C(=O)C(C)(C)CN(CC)CC)cc1,64.2*,0.5,.,-6.9,.,9.7,45.4,
O=C(Nc1ccc(F)cc1F)Nc1sccc1-c1nc2ccccc2s1,80.6*,0.7,-3.8,0.3,-6.4,.,-0.1,
Nc1nc(-c2cc(O)ccc2[N+](=O)[O-])cc(-c2ccccc2)c1[N+](=O)[O-],75.5*,-3.0,24.8,-19.3,33.2,6.7,-4.1,
Cc1ccc(C(=O)/C=C/C(=O)c2ccc(C)cc2)cc1,76.1*,14.0,-0.6,17.4,4.5,4.8,51.1*,Diaphorase 10uM=-26.2;Diaph ctr 30uM=-28.2
CCOc1ccc(-c2nc(=S)[nH][nH]2)cc1,20.2,-1.0,-7.3,1.3,29.9,0.3,.,
COC(=O)c1[nH]c2ccc(C)cc2c1NS(=O)(=O)c1ccc(F)cc1,67.9*,-4.5,-4.8,-10.6,-10.4,26.0,23.9,
Cc1ccc2nc(N/N=C/c3ccco3)cc(C)c2c1,63.8*,-3.8,-5.4,1.4,-5.2,32.5,27.7,
Cc1cc(O)c(Sc2ncn[nH]2)cc1NS(=O)(=O)c1ccc(Cl)cc1,22.0,1.5,1.7,-1.4,-5.9,-2.2,.,
CCOc1ccc(-n2c(SCC(=O)Nc3ccc(S(=O)(=O)Nc4cc(C)nc(C)n4)cc3)nnc2-c2ccco2)cc1,.,5.3,.,1.5,.,.,.,
SMILES,PfG6PD inh,NPR2 activator,A3A deaminase,GC-A act,A3G deaminase,Neddyl block,PfG6PD confirm,others
CCC1(CC)Cc2ccccc2-c2nc(NN)[nH]c(=O)c21,76.3*,-7.5,5.5,-16.4,-1.7,25.6,30.8,
CCOC(=O)C1=C(C(=O)OCC)C2N(Cc3ccc(C#N)cc3)c3ccccc3[C@@]23C[C@@H](C(=O)OC)N(S(=O)(=O)c2c(C)noc2C)C3=N1 (stereo partly specified),.,7.5,.,1.1,.,.,.,
Cc1[nH]c2ccccc2c1CC(=O)Nc1ccc(Nc2cccnc2)c(-c2ccc(Cl)c(Cl)c2)c1,.,-0.9,.,1.1,.,.,.,
COc1ccc(Cl)cc1C(=O)NCCS(=O)(=O)N1CCN(c2ccccc2F)CC1,-2.4,0.6,3.2,-0.8,2.0,-3.9,.,
C=CCNC(=O)Nc1ccc2c(c1)[C@@]1(CC(=O)N(CC(C)C)C1c1ccccc1)C(=O)N2C (stereo partly specified),.,0.8,.,-0.2,.,.,.,
CCc1nnc(NC(=O)c2ccc(COc3ccccc3Cl)o2)s1,-12.2,0.5,-4.2,1.5,-9.2,7.3,.,
CCN(C)c1ccc(/C=N\n2nnnc2N)cc1,3.3,.,-0.8,.,-7.8,.,.,
Cn1cc(SCC(=O)NCc2ccc(F)cc2)c2ccccc21,-2.2,3.8,-1.9,-3.4,-8.0,0.0,.,
C=CCOC(=O)C1=C(C)N=c2s/c(=C3\C(=O)N(CC(=O)O)c4ccccc43)c(=O)n2C1c1ccc(OC)cc1 (stereo unspecified),60.3*,3.0,-7.8,-7.3,-7.3,-9.5,-6.8,
COc1ccc(-c2cn3c(C)c(C(=O)Nc4ccncc4)sc3n2)cc1,65.1*,4.2,-4.7,4.9,-4.1,-101.8,18.9,
COc1ccc(NC(=O)c2cc3ccccn3n2)cc1,63.6*,-2.6,-1.8,-0.8,-4.9,0.3,33.3,
COC(=O)c1[nH]c2ccc(C)cc2c1NS(=O)(=O)c1ccc(F)c(C)c1,67.9*,-5.1,-5.4,0.9,-5.8,16.6,22.6,
COCCCN1C(=O)[C@H](CC(=O)NCc2cccc3ccccc23)[C@]2(C(=O)OC)CCCCC=C12,.,-5.9,.,1.0,.,.,.,
